# PubChem BioAssay (NCI)
# The panel holds about 79,000 compounds, 15% with a hit somewhere; the sample as a whole holds those more often. Values without a mark were called inactive. Calls of active or inactive are those of the source. Rule as the data show it: active = growth inhibition above about 70%; inactive = the rest.
# Legend:
# [1] = NCI Yeast Anticancer Drug Screen. Data for the rad50 strain (AID 155);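 also: 0% = growth of vehicle-only cultures of the same strain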; settings: S. cerevisiae rad50 strain growth inhibition, hits give high values
# Procedure, shortened: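 Growth of the mutant yeast was measured after compound exposure and referenced to vehicle-treated cultures.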
# [2] = NCI Yeast Anticancer Drug Screen. Data for the mec2-1 strain (AID 157); settings: S. cerevisiae mec2-1 strain, hits give high values
# Procedure, shortened: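 Strain: mec2-1 (DNA repair/cell cycle alteration). Compound exposure, then growth measured; inhibition expressed relative to vehicle.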
# [3] = NCI Yeast Anticancer Drug Screen. Data for the sgs1 mgt1 strain (AID 161);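 also: 0% = growth of cultures given vehicle only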; settings: S. cerevisiae sgs1 mgt1 strain, hits give high values
# Procedure, shortened: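 Genetically altered yeast, compound exposure, growth inhibition relative to vehicle.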
# [4] = NCI Yeast Anticancer Drug Screen. Data for the cln2 rad14 strain (AID 165);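 also: 0% = growth equal to vehicle treated cultures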; settings: S. cerevisiae cln2 rad14 strain, hits give high values
# Procedure, shortened: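 Compounds are applied to the cln2 rad14 yeast strain, and growth is then compared with that of vehicle-treated cultures to give inhibition.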
# [5] = NCI Yeast Anticancer Drug Screen. Data for the bub3 strain (AID 167); settings: S. cerevisiae bub3 mutant strain, hits give high values
# Procedure, shortened: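 Whole-cell yeast assay. The mutant strain was incubated with compounds, and growth inhibition was determined by comparison with vehicle-treated cells.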
# [6] = NCI Yeast Anticancer Drug Screen. Data for the mlh1 rad18 strain (AID 175); settings: S. cerevisiae mlh1 rad18 strain growth inhibition, hits give high values
# Procedure, shortened: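 Read-out is yeast growth inhibition, calculated against vehicle-only controls. The compound was applied to a strain engineered with DNA damage repair alterations.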
# [7] = at 5.0 µM (retest, dose inferred, filed as 0.5)
# [8] = at 50.0 µM (retest, dose inferred, filed as 5.0)
SMILES,"growth inhibition [1, 7]","growth inhibition [1, 8]",growth inhibition ([1]; at 50.0 µM),"growth inhibition [2, 7]","growth inhibition [2, 8]",growth inhibition ([2]; at 50.0 µM),"growth inhibition [3, 7]","growth inhibition [3, 8]",growth inhibition ([3]; at 50.0 µM),"growth inhibition [4, 7]","growth inhibition [4, 8]",growth inhibition ([4]; at 50.0 µM),"growth inhibition [5, 7]","growth inhibition [5, 8]",growth inhibition ([5]; at 50.0 µM),"growth inhibition [6, 7]","growth inhibition [6, 8]",growth inhibition ([6]; at 50.0 µM)
S=c1nc(/C=C/c2ccc(Cl)c(Cl)c2)[nH][nH]1,29%,68%,79.5% (active),28%,51%,44.8%,27%,51%,65.2%,31%,42%,65%,33%,67%,83.7% (active),39%,71% (active),22.6%
CC1(C)CCC2(C(=O)O)CCC3(C)C(=CCC4C5(C)CC(O)C(O)C(C)(C(=O)O)C5CCC43C)C2C1 (stereo not drawn),99% (active),99% (active),91.9% (active),99% (active),99% (active),94.6% (active),99% (active),99% (active),93.2% (active),99% (active),99% (active),92.5% (active),99% (active),99% (active),92.4% (active),99% (active),99% (active),91.9% (active)
N=c1n(CC(=O)NC23CC4CC(CC(C4)C2)C3)c2ccccc2n1CC(=O)NC12CC3CC(CC(C3)C1)C2,-4%,34%,59.1%,-15%,8%,34.2%,-2%,42%,44.5%,-14%,25%,44%,-19%,12%,59.5%,-5%,27%,79.1% (active)
CC/S(=N\S(=O)(=O)c1ccc(C)cc1)c1cccc[n+]1[O-] (stereo not drawn),83% (active),97% (active),96.1% (active),82% (active),99% (active),96.7% (active),79% (active),98% (active),98% (active),51%,98% (active),91.2% (active),85% (active),98% (active),96.3% (active),87% (active),98% (active),95.4% (active)
N#CC(C#N)C(c1ccccc1)c1ccccc1,-4%,5%,13.1%,6%,20%,17.9%,1%,-41%,11%,-3%,-10%,-1.1%,0%,0%,1.75%,-1%,2%,10.5%
NNc1c(F)c(F)c(-c2c(F)c(F)c(NN)c(F)c2F)c(F)c1F,42%,71% (active),87.6% (active),38%,68%,89.2% (active),23%,98% (active),91.5% (active),48%,99% (active),89.8% (active),43%,98% (active),90.1% (active),39%,59%,86.8% (active)
